From PubChem BioAssay AID602474 (National Center for Advancing Translational Sciences (NCATS), 2012)
Records with an inconclusive call do not appear. A number with no mark means an inactive call. Calls of active or inactive are those of the source. Calls follow the shape of the dose curve; as a rule, active = well fitted inhibition curve with a large enough effect; inconclusive = small, poorly fitted or top-dose-only effect; inactive = no such curve, though single readings can be large or run the other way.

Each compound was assayed against Luciferin 4-monooxygenase (Photinus pyralis) (UniProt P08659) (assay: FLuc inhibitory activity for the follow-up compounds in a biochemical assay with a commercial detection reagent - BriteliteTM Plus (PerkinElmer)). Settings: purified FLuc, Britelite Plus luminescence; series mostly up to 38.3 µM; activity change, negative = inhibition: at the top concentration.
Text: NCGC Assay Overview: Firefly (Photinus pyralis) luciferase is one of the most commonly used transcriptional reporters. It is considered one of the more dynamically responsive reporters - that is, responsive to changes in reporter transcription - as it requires no post-translational modifications and is enzymatically active directly after protein synthesis (Wood, 1998). With no endogenous expression in mammalian cells and without the requirement of external excitation, it offers very little background signal, thus generally providing excellent signal to background for most assays. Previous profiling work to determine the prevalence of compounds that affect FLuc enzymatic activity (PubChem AID 411) identified that ~3% of the MLSMR library (then at ~72K) inhibited FLuc (Auld et al., 2008). […] Of the compounds identified in this profile that inhibited FLuc, 151 compounds were selected for further analysis, in an effort to better understand their mode of inhibiting FLuc. The assay described here was to determine the activity of the compounds in a FLuc assay that used a commercial formulation of detection reagent (BriteliteTM Plus; PerkinElmer).
NCGC Assay Protocol Summary: Reagents: Britelite Plus detection reagent; 50mM Tris acetate, pH 7.5; 10nM P. pyralis luciferase (Sigma #L9506) Control compounds used were two known firefly luciferase inhibitors (3-(5-(3-chlorophenyl)-1,2,4-oxadiazol-3-yl)benzoic acid and 5-(2-fluorophenyl)-3-phenyl-1,2,4-oxadiazole), and DMSO. Assay Summary: Three microliters of buffer containing firefly luciferase (final concentrations: 50mM Tris acetate, 10nM P. pyralis luciferase) are dispensed into each well of a Greiner white, solid-bottom 1536-well format plate using a flying reagent dispenser (FRD). These assay plates were then treated with 23nL of compound or DMSO using a Kalypsys pin tool, which allows for delivery of a 12-point intraplate titration of each compound to the assay plate (quantitative HTS), with final compound concentrations ranging from approximately ~38uM to 0.2nM. Three microliters of 2X Britelite Plus detection reagent was then delivered by FRD to each well. Luciferase activity was then measured using a ViewLux CCD imager (PerkinElmer), with an average exposure time of 2-30 seconds (2X binning, medium/high gain).

Chain of Luciferin 4-monooxygenase (Photinus pyralis) (P08659 whole entry, looked up): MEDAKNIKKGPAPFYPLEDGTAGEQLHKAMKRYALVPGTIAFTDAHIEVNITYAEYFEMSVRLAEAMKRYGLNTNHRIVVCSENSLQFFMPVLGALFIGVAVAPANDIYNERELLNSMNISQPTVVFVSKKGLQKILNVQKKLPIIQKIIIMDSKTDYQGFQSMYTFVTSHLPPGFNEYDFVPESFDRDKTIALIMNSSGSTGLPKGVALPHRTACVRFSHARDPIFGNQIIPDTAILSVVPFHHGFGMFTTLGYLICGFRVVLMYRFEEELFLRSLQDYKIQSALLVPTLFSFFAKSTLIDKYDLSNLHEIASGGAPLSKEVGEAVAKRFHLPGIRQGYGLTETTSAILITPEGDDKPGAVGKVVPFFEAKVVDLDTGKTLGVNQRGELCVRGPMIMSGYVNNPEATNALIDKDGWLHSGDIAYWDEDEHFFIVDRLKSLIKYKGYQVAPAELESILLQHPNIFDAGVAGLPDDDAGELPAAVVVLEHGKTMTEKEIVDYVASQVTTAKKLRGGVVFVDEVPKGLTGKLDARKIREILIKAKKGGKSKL

Structure (SMILES) | activity change, negative = inhibition | Potency
O=C(O)c1cccc(NC(=O)c2ccc(S(=O)(=O)c3ccccc3)cc2)c1 | -14.5% | 
Cc1cccc(NS(=O)(=O)c2cccc(C(=O)Nc3cccc(C(=O)O)c3)c2)c1 | 11.1% | 
COc1ccc(NS(=O)(=O)c2cccc(C(=O)Nc3ccccc3C(=O)O)c2)cc1 | 10.8% | 
O=C(Nc1ccc(Cl)cc1-c1nc2ccccc2s1)c1ccco1 | 4.66% | 
Cc1ccc2sc(-c3ccc(NC(=O)c4cc(-n5cnnc5)ccc4Cl)cc3)nc2c1 | 1.78% | 
O=C(Nc1ccccc1C(=O)O)c1cc(S(=O)(=O)Nc2cccc(F)c2)ccc1Cl | -15.1% | 
O=C(Nc1ccccc1C(=O)O)c1ccc(NC(=O)C2CC2)cc1 |  | 4.49 µM (active)
COc1ccc2nc(NC(=O)c3nc(S(=O)(=O)Cc4ccc(C)cc4)ncc3Cl)sc2c1 | -19.4% | 
O=C(Nc1c(Cl)cc(Cl)cc1-c1nc2ccccc2s1)c1ccc(Br)o1 |  | 17.9 µM (active)
Cc1ccc(C(=O)Nc2cccc(C(=O)O)c2)cc1S(=O)(=O)N1CCOCC1 |  | 11.3 µM (active)
CN=c1scc(-c2ccccc2F)n1/N=C/c1ccc[nH]1 |  | 0.0798 µM (active)
Nc1ccc2nc(-c3ccccc3)sc2c1 |  | 0.634 µM (active)
Cc1ccc(C(=O)Nc2ccc(C(=O)O)cc2)cc1S(=O)(=O)NCc1ccccc1 | -0.493% | 
O=C(Cc1ccc(Cl)cc1)Nc1cccc(C(=O)Nc2ccccc2C(=O)O)c1 | 17.1% | 
O=C(Nc1ccccc1C(=O)O)c1cccc(NC(=O)c2ccccc2Br)c1 | -2.59% | 
COc1ccc2nc(NC(=O)c3cccc(S(=O)(=O)N4CCOCC4)c3)sc2c1 | 20% | 
COc1ccc2nc(NC(=O)c3ccc(NS(=O)(=O)c4cccs4)cc3)sc2c1 | 55.4% | 
O=C(Nc1ccccc1-c1nc2ccccc2s1)c1ccc(Br)o1 | -19.6% | 

Structure (SMILES) | activity change, negative = inhibition | Potency
COc1ccc(C(=O)Nc2cccc(C(=O)O)c2)cc1S(=O)(=O)N1CCCC1 | -21.3% | 
Cc1ccc(C(=O)O/N=C(\N)c2ccccn2)c(Cl)c1 |  | 0.0252 µM (active)
O=C(COC(=O)c1ccccc1[N+](=O)[O-])c1ccc2c(c1)OCO2 |  | 0.0179 µM (active)
Nc1ccc2nc(-c3ccc(O)cc3)sc2c1 |  | 1.13 µM (active)
COc1ccc(C(=O)Nc2ccccc2C(=O)Nc2ccccc2C(=O)O)cc1 |  | 11.3 µM (active)
CCCC(=O)Nc1nc2ccc(OCC)cc2s1 |  | 0.0798 µM (active)
Cc1ccc(C(=O)Nc2ccccc2C(=O)O)cc1S(=O)(=O)N1CCCCCC1 |  | 8.95 µM (active)
O=C(Nc1ccccc1C(=O)O)c1cc(S(=O)(=O)Nc2ccccc2)ccc1Cl | 1.24% | 
O=C(Nc1ccccc1C(=O)O)c1cccc(NC(=O)c2ccccc2Cl)c1 | -1.17% | 
CC(=O)Nc1cccc(C(=O)Nc2ccccc2C(=O)O)c1 | -23.5% | 
O=C(O)c1cccc(NC(=O)c2ccc(Cl)c(S(=O)(=O)N3CCCCCC3)c2)c1 |  | 3.18 µM (active)
CCOc1ccc(C(=O)Nc2cccc(C(=O)O)c2)cc1Cl |  | 7.11 µM (active)
NC(=O)Cc1ccc2sc(-c3ccccc3)nc2c1 |  | 6.34 µM (active)
O=C(Nc1ccccc1-c1nc2ccccc2s1)c1cccnc1 | -12.6% | 
O=C(O)c1cccc(NC(=O)c2cccc(S(=O)(=O)Nc3cccc(F)c3)c2)c1 | -35.2% | 
COc1cccc(-c2nc3ccccc3s2)c1 |  | 5.65 µM (active)
COc1ccc2nc(NC(=O)C3CCN(S(=O)(=O)c4cccnc4)CC3)sc2c1 | 37.8% | 
